Laboratory results as given in PubChem BioAssay AID1688 (National Center for Advancing Translational Sciences (NCATS), 2009).
Hit rate of the full screen: of about 220,000 compounds, about 2,400 (1.1%) were called active. Inconclusive results (about 7%) are left out. Many of the other results were omitted from the sample, so actives are more common in it than they were. Values without a mark were called inactive. Calls follow the shape of the dose curve; as a rule, active = well fitted inhibition curve with a large enough effect; inconclusive = small, poorly fitted or top-dose-only effect, or effect the other way; inactive = no such curve, though single readings can be large or run the other way.

experiment: qHTS Multiplex Assay to Identify Dual Action Probes in a Cell Model of Huntington: Aggregate Formation (GFP); settings: PC12 HttQ103-GFP aggregates, Acumen cytometry, 40 h; series mostly up to 9.22 µM; activity change, negative = inhibition: at the top concentration; also: nearly all actives have a fitted effect of over 60% in size
Summary of the method: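 Inducible Q103 Huntingtin exon 1–GFP PC12 line, 1500 cells/well in phenol red free DMEM with 5% equine and 5% calf serum. Tebufenozide 100 nM induced expression; compounds titrated; aggregates quantified by cytometry.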
% is scaled to controls: 0 for no effect and ±100 for the full control effect; potency is read from the fitted curve at half-maximal effect.

Compound	activity change, negative = inhibition	Potency
N/C(=N/O)c1cccn1Cc1ccccc1[N+](=O)[O-]	1.61% [at 46.1 µM]	
Cc1cc(=O)[nH]c(SCC(=O)Nc2ccc(Br)cc2)n1	-8.52%	
Cc1nc2ccc(C(=O)O)cc2[nH]1	2.47% [at 46.1 µM]	
O=C(O)c1cccnc1Sc1ncnc2sc3c(c12)CCC3	-1.62%	
Oc1ccc(Cl)c2c1CCC2	3.24% [at 46.1 µM]	
Cc1cc(C(=O)Nc2c(C)nn(Cc3ccccc3)c2C)on1	-1.37% [at 46.1 µM]	
COC(=O)C1=C(C)N(C)C(=S)NC1c1ccccc1 (configuration not stated)		3.16 µM (active)
Cc1ccc(NC(=O)c2ccc(S(=O)(=O)NCC3CCCO3)cc2)cc1C (configuration not stated)	0.556%	
CC(=O)Nc1nc(C)c(-c2csc(Nc3ccc(S(N)(=O)=O)cc3)n2)s1	-10.9%	
COc1ccc(-c2cc(C(=O)NCc3ccco3)no2)cc1OC	10.5% [at 46.1 µM]	
O=C(c1ccc(=O)oc1)N1CCC(C(O)(c2ccccc2)c2ccccc2)CC1	-8.46%	
O=C(N/N=C/c1cccc([N+](=O)[O-])c1)c1ccncc1	7.45%	
CCOc1cc2c(Cl)ncnc2c(OCC)c1OCC	-18.2%	
CCOc1ccc(NC(=O)c2ccccc2NS(C)(=O)=O)cc1	20.3%	
O=P(O)(CN1CCCCCC1)C1Cc2ccccc2C1	-5.67%	
C/[N+]([O-])=C\c1ccc([N+](=O)[O-])o1	1.96% [at 46.1 µM]	
O=C1CCCN1CCCNc1ncnc2c1[nH]c1ccccc12	10.3% [at 46.1 µM]	
O=C(COc1ccccc1[N+](=O)[O-])N/N=C/c1ccc[nH]1	27.9%	
CC(C)(C)c1cc(C(=O)N/N=C/c2ccc([N+](=O)[O-])s2)n[nH]1	6.94%	
CC(C)(C)c1cc(C(=O)NN)n(Cc2ccc(Cl)cc2Cl)n1	-29.8%	
Cc1ccc(C(O)P(=O)(OC(C)C)c2ccc(N(C)C)cc2)cc1 (configuration not stated)	15.4%	
COc1cc2c(cc1OC)[C@@H](Cc1cc(OC)c(OC)c(OC)c1)[N+](C)(CCCOC(=O)CC/C=C/CCC(=O)OCCC[N+]1(C)CCc3cc(OC)c(OC)cc3[C@H]1Cc1cc(OC)c(OC)c(OC)c1)CC2 (some centres not stated)	-4.74% [at 46.1 µM]	
Cc1cccc(NC(=O)c2sc3nc4c(c(-c5ccco5)c3c2N)CCC4)c1	-5.16% [at 46.1 µM]	
O=C1CC(Cc2ccc(Cl)cc2)C(=O)N1c1cc(Cl)ccn1 (configuration not stated)	6.88%	

Compound	activity change, negative = inhibition	Potency
O=C(CSc1ncn[nH]1)Nc1ccnc2ccccc12		11.2 µM (active)
Cc1ccc2c(c1)c1ncnc(N3CCc4ccccc4C3)c1n2C		11.2 µM (active)
COC(=O)c1cccc(NS(C)(=O)=O)c1	4.68%	
COc1ccc(NS(=O)(=O)c2ccc(NC(=S)NC(=O)CC(C)C)cc2)cc1		22.4 µM (active)
Cc1ccc(NC(=O)c2ccc(CSc3ncnc4nc[nH]c34)cc2)c(C)c1	12.5% [at 46.1 µM]	
O=C(CNC(=O)OCc1ccccc1)Oc1cc2oc(=O)cc(-c3ccccc3)c2cc1Cl		7.08 µM (active)
Cc1nc2c(-c3ccccc3)c(C)[nH]n2c(=O)c1Cl		10 µM (active)
CCn1c(CN2C(=O)CSc3ccccc32)n[nH]c1=S	-2.01%	
O=C1CC2(CC(c3ccc(Cl)cc3)=NO2)C(=O)N1c1ccccc1 (configuration not stated)	-18.5%	
Cc1ccc(NC(=O)C/C(N)=N/O)cc1Cl	-5.66%	
Cc1ccc(S(=O)(=O)NNC(=S)NC(C)(C)C)cc1	-5.96%	
FC(F)(F)c1ccc(-n2cn[nH]c2=S)cc1	-29%	
Cn1c(=O)c2c(nc(OCc3cccnc3)n2Cc2ccccc2)n(C)c1=O		12.6 µM (active)
Cc1ccc(C(=O)O)cc1S(=O)(=O)NCC1CCCO1 (configuration not stated)		3.98 µM (active)
CC1=CC(C)(C)NC(=S)N1NC(=O)c1ccccc1Cl	-29.3%	
Cn1cc(/C=C/c2nc3ccccc3c(=O)n2-c2cccc([N+](=O)[O-])c2)c2ccccc21	10.7% [at 46.1 µM]	
COC(=O)c1ccc(COc2ccc(/C=N/NC(=O)C(=O)Nc3ccc(OC)cc3)cc2OC)o1	8.14%	
O=[N+]([O-])c1cc(Br)c(O)c(/C=N/Nc2nc3ccccc3s2)c1		5.01 µM (active)
COc1ccc(NC(=O)C2CCC(CNc3c(N4CCCCC4)c(=O)c3=O)CC2)c(OC)c1 (configuration not stated)	0%	
Cc1cc(=O)[nH]c(S)c1C#N	-6.31%	
O=S(=O)(c1ccc(Cl)cc1)N1CCCN(c2ccc(C(F)(F)F)cn2)CC1	-10.6%	
CN1CCN(S(=O)(=O)c2ccc(NC(=O)c3ccco3)cc2)CC1	11.2% [at 46.1 µM]	
CC(C)(C)n1cnnc1Sc1ccc([N+](=O)[O-])cn1	4.48%	
O=C1C2C3C=CC(C4CC34)C2C(=O)N1/N=C/c1ccc(-c2ccccc2[N+](=O)[O-])o1 (configuration not stated)		25.1 µM (active)

Compound	activity change, negative = inhibition	Potency
Cc1nnc(C)c2c(C)n(N)c(C)c12	0.29%	
CCOC(=O)N1CCN(C(=O)C2CCN(c3ncnc4c3sc3cccc(F)c34)CC2)CC1		10 µM (active)
CN(Cc1nc(-c2cnccn2)no1)Cc1n[nH]c2c1CCCCC2	3.15%	
CCOC(=O)C(NC(C)=O)C(=O)Nc1ccc(OC)cc1 (configuration not stated)	1.08%	
COc1cc(NC(=O)c2cccnc2SC)cc(OC)c1	-3.73% [at 46.1 µM]	
CCCc1nc2oc3c(=O)[nH]cnc3c2c2c1COC(C)(C)C2	9.46%	
O=C(Nc1ccc(S(=O)(=O)Nc2nccs2)cc1)c1cc(=O)[nH]c2ccccc12	-14.5%	
COC(=O)C1=C(C)N(C)C(=S)NC1c1cc(OC)ccc1OC (configuration not stated)	-3.02% [at 46.1 µM]	
CCN(CC(=O)Nc1ccc(S(=O)(=O)N2CCCC2)cc1)CC(=O)Nc1cccc(OC)c1	-1.97%	
CC1CCCCN1S(=O)(=O)c1ccc(S(=O)(=O)N(CC(=O)Nc2ccccc2)Cc2cccs2)cc1 (configuration not stated)	-1.27% [at 46.1 µM]	
O=S(=O)(Nc1ccc(OC(F)(F)F)cc1)c1cccc2nonc12	0.873%	
O=c1c([N+](=O)[O-])cc(C(F)(F)F)cn1Cc1cccc(Cl)c1	14.6% [at 46.1 µM]	
CCN(CC)C(=O)c1sc(NC(=O)c2ccco2)c(C#N)c1C	-5.71% [at 46.1 µM]	
COc1ccccc1N(C)S(=O)(=O)c1ccc(C(=O)NC2CCCCCC2)cc1	21.4%	
COc1ccccc1CNC(=O)CCn1c(=O)sc2ccccc21	0.103% [at 46.1 µM]	
CCCCN(CCCC)CC(O)Cn1c2ccccc2c(=O)c2ccccc21 (configuration not stated)	-13.4%	
CCOC(=O)c1cnc(COc2ccccc2Cl)[nH]c1=O	2.2%	
Cn1c(SCC(=O)N2CCCc3ccccc32)nc2ccccc2c1=O		7.94 µM (active)
CCN1/C(=C/c2ccc3ccc(C)cc3[n+]2CC)Sc2ccccc21		7.94 µM (active)
Cn1c(=O)c2c(nc(NCc3ccccc3)n2CC(N)=O)n(C)c1=O	-3.14%	
CCc1cc(C(=O)c2ccc(OC)cc2)c(NC(=O)CN2CCN(C)CC2)s1	-4.7%	
O=C(Nc1cccc(-c2nc3ccccc3[nH]2)c1)c1ccc(C(=O)Nc2cccc(-c3nc4ccccc4[nH]3)c2)cc1	29%	
COc1ccc(Nc2nc(-c3ccccc3)cs2)cc1	15.7% [at 46.1 µM]	
Cc1nc(=O)c(-c2ccccc2)c(C)n1-c1ccc(Br)cc1	8.99%	
